# Laboratory results published in PubChem BioAssay (NCATS).
# Where “and” joins values, the source holds several entries; their conditions need not be identical. Identical values can stand only once. Values without a mark were called inactive. Inconclusive results are not listed. A call without a number means that no potency is given here. Calls of active or inactive are those of the source. Unless noted, calls come from the whole dose curve; as a rule, active = well fitted curve in the direction sought with a large enough effect; inconclusive = small, poorly fitted or top-dose-only effect, or another doubt; inactive = no such curve, though single readings can be large; an effect the other way counts as inactive or inconclusive.
# What was measured:
# [1] = molecular target: Tyrosine-protein kinase Yes (Homo sapiens) (UniProt P07947); assay: qHTS for small molecule inhibitors of Yes1 kinase: Primary Screen (AID 686947); note: nearly all actives have a fitted effect of over 60% in size; note: potency is the fitted concentration of half-maximal effect
# Procedure, shortened: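 Yes1 (4 nM) preincubated 20 min with compound, then 60 min room-temperature reaction with 0.1 mM ATP and 0.3 mg/mL poly(E4Y) in pH 7.5 Tris, 10 mM MgCl2. ADP measured by ADP-Glo luminescence, normalised to enzyme/no-enzyme controls.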
# [2] = qHTS for small molecule inhibitors of Yes1 kinase: Counter Assay (AID 686950);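 note: no kinase present so only ADP-Glo detection of a fixed ADP amount is tested; luminescence from ADP-Glo reporting ADP in a fixed ATP and ADP mixture; series mostly up to about 77 µM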
# Procedure, shortened: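 Enzyme-free ADP-Glo interference check: compounds were preincubated 20 min in buffer, then an ATP/ADP mix (0.08 mM ATP, 0.02 mM ADP final) was added for 60 min at room temperature before two-step ADP-Glo luminescence detection.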
# [3] = molecular target: Peroxisome proliferator-activated receptor alpha (Homo sapiens) (UniProt Q07869); assay: qHTS assay for small molecule agonists of the peroxisome proliferator-activated receptor alpha (PPARalpha) signaling pathway (AID 651778); settings: PathHunter PPARalpha complementation, chemiluminescence, 6 h; stronger effect = higher value
# Procedure, shortened: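 Cells plated at 2,000/well and held overnight at 37 C, 5% CO2, then compound added by pin tool for 6 hr; after PathHunter detection reagent and 60 min at room temperature, chemiluminescence from enzyme complementation was read.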
# [4] = qHTS assay for small molecule activators of the nuclear factor-kappa B (NF-kB) signaling pathway (AID 651749; active = well fitted activation curve with a large enough effect in the signal ratio; the % refers to the signal ratio; note: series mostly up to about 77 µM); settings: NF-kB-bla ME-180 cells, beta-lactamase FRET ratio, 16 h; stronger effect = higher value
# Procedure, shortened: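 Screening used 2,000 ME-180 reporter cells per well exposed to pinned compound (23 nL) or DMSO; after 16 hr at 37C, beta-lactamase expression under NF-kB control was assessed through FRET.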
# [5] = qHTS for compounds that reverse cellular toxicity of Amyloid beta (A-beta) peptide in yeast: LOPAC Validation Assay (AID 720559)
# Procedure, shortened: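 Yeast cells expressing toxic A-beta were combined with pinned compounds in growth medium and incubated 48 hr at 30 C. Growth was read as absorbance at 600 nm and normalized to DMSO and to an equimolar FeCl3/clioquinol positive control.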
# [6] = molecular target: Tumor necrosis factor (Homo sapiens) (UniProt P01375); assay: qHTS assay to identify small molecules that stimulate Tumor Necrosis Factor-alpha (TNF-alpha) secretion (AID 651757; active = well fitted curve in the direction sought with a large enough effect in the signal ratio; the % refers to the signal ratio)
# Procedure, shortened: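 THP-1 cells (3000/well) exposed to compounds 17 hrs at 37 C. Secreted TNF-alpha detected by HTRF with cryptate- and XL665-labeled anti-TNF-alpha antibodies after 3 hr at room temperature.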
# [7] = qHTS assay to identify small molecules that stimulate interleukin-8 (IL-8) secretion (AID 651758; active = well fitted activation curve with a large enough effect in the signal ratio; the % refers to the signal ratio)
# Procedure, shortened: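 THP-1, 2000 cells/well; cpd 16 h, 37 C; add cryptate + XL665 anti-IL-8 Abs; RT 1-3 h; TR-FRET read.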
# [8] = molecular target: Nuclear receptor ROR-gamma (Homo sapiens) (UniProt P51449); assay: qHTS assay for small molecule antagonists of the retinoid-related orphan receptor gamma (ROR-gamma) signaling pathway (AID 651802);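 note: luciferase reporter luminescence driven by ROR response element; series mostly up to about 92 µM; nearly all actives have a fitted effect of over 60% in size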
# Procedure, shortened: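 CHO cells with TET-inducible ROR-gamma and RORE-luciferase reporter, dosed then doxycycline-induced. After 16 h at 37C, One-Glo luminescence read; decreased signal indicates antagonism.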
# [9] = qHTS assay for small molecule disruptors of the mitochondrial membrane potential - 1 hr assay (AID 651754; calls by dose curve; note: nearly all actives have a fitted effect of over 35% in size)
# Procedure, shortened: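 HepG2 cells, attached overnight, were exposed to compound for 1 hr at 37C, then stained 30 min with a potentiometric dye. Ratio of red aggregate (590nm) to green monomer (535nm) fluorescence reports membrane potential; collapse shifts signal toward green.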
# [10] = qHTS assay for small molecule disruptors of the mitochondrial membrane potential - 5 hr assay (AID 651755; calls by dose curve; note: nearly all actives have a fitted effect of over 40% in size)
# Procedure, shortened: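 HepG2 cells, attached overnight at 37C, were exposed to compound or DMSO for 5 hr at 37C, 5% CO2. Mito-MPS dye was then added for 30 min, and fluorescence read at 490/535 nm (monomers) and 540/590 nm (aggregates).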
# Sequence of Tumor necrosis factor (Homo sapiens) (P01375 whole entry, looked up): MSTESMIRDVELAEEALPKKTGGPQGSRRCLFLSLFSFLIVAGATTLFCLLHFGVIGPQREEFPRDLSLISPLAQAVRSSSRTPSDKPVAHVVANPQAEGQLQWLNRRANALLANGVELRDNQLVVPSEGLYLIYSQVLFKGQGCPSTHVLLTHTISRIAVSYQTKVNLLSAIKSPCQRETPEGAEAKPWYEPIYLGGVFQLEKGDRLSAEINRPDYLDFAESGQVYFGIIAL
# Sequence of Tyrosine-protein kinase Yes (Homo sapiens) (P07947 whole entry, looked up): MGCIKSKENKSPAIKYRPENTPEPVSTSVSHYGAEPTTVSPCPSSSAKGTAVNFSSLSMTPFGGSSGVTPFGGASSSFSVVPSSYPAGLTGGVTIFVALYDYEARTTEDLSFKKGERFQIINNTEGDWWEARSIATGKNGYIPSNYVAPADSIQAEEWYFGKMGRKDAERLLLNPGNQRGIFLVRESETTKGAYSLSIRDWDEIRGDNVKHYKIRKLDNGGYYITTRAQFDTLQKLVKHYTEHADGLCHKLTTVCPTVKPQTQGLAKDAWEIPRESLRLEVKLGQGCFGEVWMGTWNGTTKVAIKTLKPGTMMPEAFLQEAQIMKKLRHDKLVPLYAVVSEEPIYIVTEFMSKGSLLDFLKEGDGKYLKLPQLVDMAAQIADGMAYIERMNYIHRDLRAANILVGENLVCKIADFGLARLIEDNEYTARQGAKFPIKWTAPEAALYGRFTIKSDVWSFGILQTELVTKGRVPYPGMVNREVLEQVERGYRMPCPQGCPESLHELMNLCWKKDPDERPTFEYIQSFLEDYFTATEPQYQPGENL
# Sequence of Nuclear receptor ROR-gamma (Homo sapiens) (P51449 whole entry, looked up): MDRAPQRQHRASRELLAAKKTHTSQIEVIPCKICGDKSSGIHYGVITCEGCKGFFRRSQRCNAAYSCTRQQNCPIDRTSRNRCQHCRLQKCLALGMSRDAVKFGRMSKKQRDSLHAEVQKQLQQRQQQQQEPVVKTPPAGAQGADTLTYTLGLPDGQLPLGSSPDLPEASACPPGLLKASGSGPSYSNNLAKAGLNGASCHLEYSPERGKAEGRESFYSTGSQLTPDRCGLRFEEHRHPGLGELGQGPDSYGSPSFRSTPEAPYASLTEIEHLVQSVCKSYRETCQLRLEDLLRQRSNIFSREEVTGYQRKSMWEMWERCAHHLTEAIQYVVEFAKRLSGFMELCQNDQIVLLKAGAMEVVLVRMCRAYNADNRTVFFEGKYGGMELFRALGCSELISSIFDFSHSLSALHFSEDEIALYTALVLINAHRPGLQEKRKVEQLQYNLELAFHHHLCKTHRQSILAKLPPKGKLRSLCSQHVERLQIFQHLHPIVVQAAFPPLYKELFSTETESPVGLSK
# Sequence of Peroxisome proliferator-activated receptor alpha (Homo sapiens) (Q07869 whole entry, looked up): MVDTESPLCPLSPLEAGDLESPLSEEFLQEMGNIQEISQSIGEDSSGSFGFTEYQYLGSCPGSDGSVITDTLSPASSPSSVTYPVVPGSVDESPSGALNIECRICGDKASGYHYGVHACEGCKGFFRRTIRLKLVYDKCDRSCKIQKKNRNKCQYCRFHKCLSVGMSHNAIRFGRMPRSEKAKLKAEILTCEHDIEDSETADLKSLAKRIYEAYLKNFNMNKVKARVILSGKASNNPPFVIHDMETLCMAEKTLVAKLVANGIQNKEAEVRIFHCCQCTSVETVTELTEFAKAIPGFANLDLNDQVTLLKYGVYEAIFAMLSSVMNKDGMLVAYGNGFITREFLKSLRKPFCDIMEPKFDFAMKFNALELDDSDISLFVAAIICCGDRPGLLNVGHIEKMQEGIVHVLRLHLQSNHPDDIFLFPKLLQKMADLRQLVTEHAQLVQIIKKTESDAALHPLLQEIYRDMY
compound,measurement,setting,value
CCC(C)n1ncn(-c2ccc(N3CCN(c4ccc(OC[C@H]5CO[C@](Cn6cncn6)(c6ccc(Cl)cc6Cl)O5)cc4)CC3)cc2)c1=O (some centres not stated),Potency,[1],inactive
same,outcome,[2],inactive
NC[C@H](O)c1ccc(O)c(O)c1,max response,[3],-1.8%
O=C1CCC(N2C(=O)c3ccccc3C2=O)C(=O)N1 (configuration not stated),activation,[4],-0.119%
same,max response,[3],-0.602%
same,outcome,[5],inactive
CCn1c(-c2nonc2N)nc2cnc(Oc3cccc(NC(=O)c4ccc(OCCN5CCOCC5)cc4)c3)cc21,Potency,[1],inactive
same,outcome,[2],inactive
O=C(O)c1ccc(-c2c[nH]c3ccc(-c4ccccc4)cc23)cc1C1CCCC1,Potency,[1],1540 nM (active)
same,outcome,[2],inactive
Cc1[nH]c(=O)c(C#N)cc1-c1ccncc1,activation,[4],-0.647%
same,max response,[3],0.228%
same,outcome,[5],inactive
Cn1cnc([N+](=O)[O-])c1Sc1ncnc2nc[nH]c12,activation,[4],-1.21% and -0.92%
same,max response,[3],-2.81% and -2.18%
same,outcome,[5],inactive
CCCC(CCC)C(=O)O,activation,[4],0.312% and -3.31% and -0.945%
same,outcome,[6],inactive
same,outcome,[7],inactive
same,outcome,[5],inactive
Cc1ccccc1C(OCCN(C)C)c1ccccc1 (configuration not stated),activation,[4],2.9%
same,max response,[3],-4.12%
same,outcome,[5],inactive
NC(=O)c1cnccn1,activation,[4],-0.539% and -2.05%
same,outcome,[6],inactive
same,max response,[3],-0.88% and -1.97%
same,outcome,[8],inactive
same,outcome,[5],inactive
OC[C@H](Cc1ccccc1)Nc1nc(Oc2ccc3c(c2)CCC3)nc2c1ncn2Cc1ccc(-c2ccccc2)cc1,Potency,[1],inactive
same,outcome,[2],inactive
O=NN(CCCl)C(=O)NCCCl,activation,[4],-1.3%
same,max response,[3],-2.23%
same,outcome,[5],inactive
CCc1ccc(CCOc2ccc(CC3SC(=O)NC3=O)cc2)nc1 (configuration not stated),Potency,[1],1730 nM (active)
same,outcome,[2],inactive
CN[C@@H](C)C(=O)N[C@H]1CCCC[C@H]2CC[C@@H](C(=O)N[C@@H](c3ccccc3)c3cn(CCCCc4ccc(CCCCn5cc([C@@H](NC(=O)[C@@H]6CC[C@@H]7CCCC[C@H](NC(=O)[C@H](C)NC)C(=O)N76)c6ccccc6)nn5)cc4)nn3)N2C1=O,Potency,[1],inactive
same,outcome,[2],inactive
CN(C)c1ccc(C2Nc3ccc4ccccc4c3C3=C2C(=O)CC(C)(C)C3)cc1Br (configuration not stated),Potency,[1],inactive
same,outcome,[2],inactive
Nc1cccc(S(=O)(=O)N2CCCN(S(=O)(=O)c3ccc4c(c3)OCCO4)CC2)c1,Potency,[1],inactive
same,outcome,[2],inactive
COc1ccc2nc(S(=O)Cc3ncc(C)c(OC)c3C)[nH]c2c1 (configuration not stated),activation,[4],-0.714%
same,max response,[3],6.65%
same,Potency,[1],inactive
same,outcome,[2],inactive
NC(N)=NC(=O)c1nc(Cl)c(N)nc1N,activation,[4],-0.363%
same,outcome,[6],inactive
same,max response,[3],-5.82%
same,outcome,[8],inactive
same,Potency,[1],inactive
same,outcome,[2],inactive
same,outcome,[5],inactive
CCC(C)(C)C(=O)O[C@H]1C[C@@H](C)C=C2C=C[C@H](C)[C@H](CC[C@@H]3C[C@@H](O)CC(=O)O3)[C@H]21,Potency,[1],inactive
same,outcome,[2],inactive
Cc1c(C)c2c(c(C)c1O)CCC(C)(COc1ccc(CC3SC(=O)NC3=O)cc1)O2 (configuration not stated),activation,[4],-3.91%
same,max response,[3],1.07%
same,Potency,[1],inactive
same,outcome,[2],inactive
C[C@@H]1CN(Cc2ccc(F)cc2)[C@@H](C)CN1C(=O)c1cc2c(C(=O)C(=O)N(C)C)cn(C)c2cc1Cl,Potency,[1],inactive
same,outcome,[2],inactive
CC(=O)Oc1ccccc1C(=O)O,activation,[4],-1.39% and 0.118% and -2.43%
same,outcome,[9],inactive
same,outcome,[10],inactive
same,outcome,[6],inactive
same,max response,[3],-3.17% and 6.24% and -1.09%
same,outcome,[8],inactive
same,outcome,[5],inactive
O=c1[nH]cnc2[nH]ncc12,activation,[4],1.17%
same,outcome,[6],inactive
same,max response,[3],-0.201%
same,outcome,[8],inactive
same,outcome,[5],inactive
NC(=O)c1ccc(-c2nc(-c3ccc4c(c3)OCO4)c(-c3ccccn3)[nH]2)cc1,Potency,[1],inactive
same,outcome,[2],inactive
COc1ccc(C2=N[C@H](c3ccc(Cl)cc3)[C@H](c3ccc(Cl)cc3)N2C(=O)N2CCNC(=O)C2)c(OC(C)C)c1,Potency,[1],12200 nM (active)
same,outcome,[2],inactive
Cc1n[nH]c(C)c1Cc1sc2c(c1C(=O)N1C[C@H](O)CO1)c(=O)n(C)c(=O)n2CC(C)C,Potency,[1],inactive
same,outcome,[2],inactive
CCc1cncnc1N1CCN(Cc2nc3ccc(C(F)(F)F)cc3[nH]2)CC1,Potency,[1],inactive
same,outcome,[2],inactive
O=C(C1CC1)N1CC[C@@H](Cn2c(-c3ccc(-c4ccc5occc5c4)cc3)nc3cnccc32)C1,Potency,[1],inactive
same,outcome,[2],inactive
